# According to PubChem BioAssay AID602429 (Sanford-Burnham Center for Chemical Genomics, 2012):
# The campaign covered roughly 360,000 compounds. About 1,200 (0.33%) were called active. The sample as a whole holds a higher share of actives than the screen did. Values without a mark were called inactive. No stated cut-off is given here; in the data, active means inhibition above about 37%; inactive means the rest.
# Target: Small ubiquitin-related modifier 1 (Homo sapiens) (UniProt P63165)
# Test: modulators of SUMO1 protein-protein interactions, primary screen, biochemical, uHTS (AID 602429)
# Settings: SUMO1 binding to a labelled peptide, TR-FRET, 1 h; at 20 µM; stronger effect = higher value
# Small ubiquitin-related modifier 1 (Homo sapiens), sequence (P63165 whole entry, looked up): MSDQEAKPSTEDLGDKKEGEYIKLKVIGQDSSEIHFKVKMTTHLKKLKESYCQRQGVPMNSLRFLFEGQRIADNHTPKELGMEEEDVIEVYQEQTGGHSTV
row,SMILES,inhibition
1,O=C(NCc1ccccc1)c1ccc(CNc2c(N3CCCC3)c(=O)c2=O)cc1,-2.77%
2,COC(=O)c1cc2occc2n1Cc1nc(-c2ccccc2C)oc1C,0.0493%
3,COc1ccc2c(C)c(CCC(=O)NC3CC3)c(=O)oc2c1C,1.06%
4,CCCCCc1nnc(NC(=O)c2ccc(=O)n(C)n2)s1,-5.45%
5,CCN(CC)S(=O)(=O)N1CCC(C(=O)NC(C)CCc2ccccc2)CC1 (stereo unspecified),-0.482%
6,CSCC[C@H](NC(=O)NC1CCCC1)C(=O)O,2.79%
7,COc1ccccc1NC(=O)C1=C(C)Nc2nnnn2C1c1cccc(Br)c1 (stereo unspecified),43.5% (active)
8,Cc1ccsc1/C=N/n1c(=S)[nH]nc(C)c1=O,-0.0625%
9,O=C(Nc1cccnc1)c1cc2cc(Br)ccc2oc1=O,79% (active)
10,COc1ccc(Br)cc1/C=N/Nc1ccc(S(=O)(=O)Nc2ccccc2C(=O)O)cc1[N+](=O)[O-],108% (active)
11,CN(C(=O)CC1C(=O)NCCN1Cc1ccc(F)cc1Cl)C1CCCCC1 (stereo unspecified),-1.34%
12,COc1cc(C2C(C(=O)Nc3ccccc3OC)=C(C)Nc3ncnn32)ccc1O (stereo unspecified),-0.861%
13,COCCNC(=O)Cn1cc2c(n1)CCCCC2,42.7% (active)
14,COc1ccc(C(=O)Nc2cc(C)c(NC(=O)c3ccccc3OC)cn2)cc1,40% (active)
15,CC(=O)c1nn(-c2ccccc2)c(=Nc2ccccc2)cc1C,-14.6%
16,Cc1ccc(NC(=O)c2oc(=O)c3ccccc3c2-c2ccccc2)c(C)c1,3.85%
17,C/C(CC(=O)NC(C)c1ccccc1)=N\NC(N)=S (stereo unspecified),-2.76%
18,O=[N+]([O-])c1cc(Cl)cc(/C=N/NC(=S)Nc2cc(S(=O)(=O)N3CCOCC3)ccc2Cl)c1O,36.3% (active)
19,COc1ccc(NC(=O)CSc2nnnn2-c2cccc(OC)c2)cc1,-3.25%
20,COc1ccc(OC)c(Nc2nc3ccccc3n3cnnc23)c1,47.2% (active)
21,CCCc1nn(C)c2c(=O)[nH]c(-c3cc(S(N)(=O)=O)ccc3OCC)nc12,3.1%
22,O=C(NCCCN1CCOCC1)c1ccccc1NS(=O)(=O)c1ccc(F)cc1,2.97%
23,COc1ccc(C)cc1NC(=O)NCCCCc1ccccc1,3.9%

row,SMILES,inhibition
1,Cn1c(N)c(C(=O)COC(=O)/C=C/c2ccc(OC(F)F)cc2)c(=O)n(C)c1=O,-2.46%
2,COc1c(F)c(F)c(-c2csc(N)n2)c(F)c1F,-2.44%
3,O=C(Nc1cc2c3c(c1)C1CCCC1CN3CC1CCCC21)c1ccc([N+](=O)[O-])cc1 (stereo unspecified),-12.8%
4,O=c1c2cc([N+](=O)[O-])ccc2nc2n1CCC2,-38.3%
5,O=S(=O)(NCCSc1ccccn1)c1ccc(Cl)cc1,-0.907%
6,Cc1ccc(C(=O)O)cc1-c1ccc(/C=C2\SC(=O)N(CC(=O)Nc3ccc4c(c3)OCO4)C2=O)o1,106% (active)
7,COCCNC(=O)c1ccc2nc(Cc3ccc(OC)c(OC)c3)oc2c1,0.593%
8,CSc1cc(C)n(-c2ccccc2C)c(=S)c1C(C)=O,-3.72%
9,CCC(C)CCN1CCN=C1N(C)C (stereo unspecified),1.08%
10,O=C1c2ccccc2C(=O)C1C(=O)C1CC1,-16.1%
11,O=C(CCNC(=O)c1ccc(Br)cc1)Nc1cccc(S(=O)(=O)N2CCCCC2)c1,0.625%
12,CN1C(=O)c2ccccc2C(C(=O)NCCCN2CCCC2)C1c1c[nH]c2ccccc12 (stereo unspecified),3%
13,CCN1CCCC1CNC(=O)c1ccc2c(c1)NC(=O)/C(=C\c1ccccc1F)S2 (stereo unspecified),-60.4%
14,O=C(Cn1cnc2c(nnn2Cc2ccc(F)cc2)c1=O)NCc1ccc2c(c1)OCO2,1.22%
15,O=C(NNC(=O)c1ccc(-c2ccccc2)cc1)Nc1ccccc1,2.2%
16,CC1(C)OC(=O)N2CCc3ccccc3C21C (stereo unspecified),3.74%
17,Cc1noc(C)c1-c1nc(CSc2ccc(Cl)cc2)no1,1.71%
18,CC(C)c1nc(SCC(=O)NC(=O)NC(C)(C)C)n[nH]1,1.88%
19,O=C(NC1CCCCC1)c1ccc(CNc2c(N3CCOCC3)c(=O)c2=O)cc1,-0.641%
20,COc1cc(Nc2nc3ccc(Cl)cc3n3cnnc23)cc(OC)c1OC,-1.84%
21,Nc1ccc2[nH]c(=S)sc2c1,65% (active)
22,Cc1nc(-c2ccccc2)sc1-c1nnc(C2CC2)o1,-25.8%
23,COc1cc(C2C3C(=O)N(c4ccccc4)C(=O)C3ON2c2ccccc2)ccc1O (stereo unspecified),5.72%

row,SMILES,inhibition
1,O=C(CSc1nc(C2CC2)nc2ccccc12)Nc1cccc(O)c1,45.7% (active)
2,CCOc1ccc(-n2c(SCC(=O)Nc3cc(C(=O)O)ccc3Cl)nc3ccccc3c2=O)cc1,19.1%
3,CCOc1ccc(C(=O)Nc2cccc(SC)c2)cc1,-1.79%
4,O=C(c1cc(-c2ccco2)nc2ccccc12)N(Cc1nnc(-c2ccc(Cl)cc2)o1)C1CC1,5.63%
5,CC/C=C/C(=O)N1CC2(CC(c3cccc(NC(=O)CC)c3)=NO2)C[C@H]1C(N)=O (stereo partly specified),0.0237%
6,CC(=O)c1c(OCC(=O)N(C)C2CCCCC2)ccc2c(C)cc(=O)oc12,0.393%
7,O=C(Nc1cccc(-c2nc3ccccc3[nH]2)c1)c1ccc(C(=O)Nc2cccc(-c3nc4ccccc4[nH]3)c2)cc1,56.6% (active)
8,CC(C)(C)NC(=O)C(c1ccco1)N(Cc1ccc2c(c1)OCO2)C(=O)Cn1nnc2ccccc21 (stereo unspecified),1.87%
9,OCCc1ccc(NCCc2ccco2)cc1,4%
10,COc1ccc(C(=O)NCc2ccccc2C)cc1S(=O)(=O)NC1CCCC1,0.24%
11,CCCCn1c(N)c(N(CCOC)C(=O)c2cccc(S(=O)(=O)N3CCCCC3)c2)c(=O)[nH]c1=O,1.21%
12,COc1ccc([N+](=O)[O-])cc1NC(=O)CC1SC(=Nc2cccc(C)c2C)N(/N=C(\C)c2ccc(C)cc2)C1=O (stereo unspecified),-1.72%
13,O=C(Cn1nnc(-c2ccccc2)n1)N/N=C/c1ccc(-c2ccc(Cl)cc2)o1,7.31%
14,CCOc1ccc(C(=O)NCC(=O)N2CCN(c3ccc(C(F)(F)F)cn3)CC2)cc1,-1.81%
15,CCCNC(=O)C1(C)CCN(C(=O)c2cc(F)ccc2C)C1 (stereo unspecified),-2.78%
16,O=C(NCc1ccccc1)C(c1ccc(F)cc1)N1CCN(C(=O)C2CCCO2)CC1 (stereo unspecified),-1.69%
17,CCCn1c(N)c(C(=O)CSc2nc3ccccc3c(=O)n2-c2ccc(OC)cc2)c(=O)[nH]c1=O,46.9% (active)
18,O=C(CSc1cccc[n+]1[O-])NCCCc1ccccc1,-1.78%
19,CC(=O)Nc1ccc(NC(=O)CSc2nnc(C3CC3)n2-c2ccccc2)cc1,3.94%
20,O=C(COC(=O)c1cccc(Cl)c1)Nc1ccc2[nH]c(=O)[nH]c2c1,3.54%
21,CC1CCCC(NC(=O)CSc2nccn2C)C1C (stereo unspecified),-1.19%
22,COc1ccc(CCNC(=O)C(=O)Nc2ccc3nc4n(c(=O)c3c2)CCCCC4)cc1OC,-4.72%
23,COc1ccccc1CNC(=O)Cn1cc2c(n1)CCCC2,-1.54%

row,SMILES,inhibition
1,CCc1nc2ccc(C(=O)N(C)Cc3ccco3)cn2c1N(C)C(=O)Cc1ccccc1,3.29%
2,O=C(N/N=C/c1ccco1)c1ccc(C(=O)N/N=C/c2ccco2)o1,36.6% (active)
3,CCC(C)N1C(=O)S/C(=C/c2ccc(Sc3nc4ccccc4[nH]3)o2)C1=O (stereo unspecified),-5.85%
4,Cc1nc(-c2ccccc2)sc1-c1nc(-c2ccccc2)ncc1S(=O)(=O)c1ccccc1,56.4% (active)
5,Cc1ccc(S(=O)(=O)N2CCN(C(=O)Cn3c(=O)cnc4ccccc43)CC2)c(C)c1,-18.5%
6,Cc1ccc(NC(=S)NC(NC(=O)Cc2cccc3ccccc23)C(Cl)(Cl)Cl)cc1 (stereo unspecified),0.772%
7,CC1(C)CC(=O)C(C=NCc2cccnc2)=C(O)C1,-0.212%
8,COc1ccc(-c2csc(C(O)c3cccc(Cl)c3)n2)cn1 (stereo unspecified),-2.47%
9,COc1cc(C(=O)OCC(=O)NC23CC4CC(CC(C4)C2)C3)cc(OC)c1OC,5.78%
10,CN(C(=O)COC(=O)c1cc(=O)[nH]c2ccccc12)C1CCCCC1,-17.9%
11,COc1ccc(Cl)cc1NC(=O)CCS(=O)(=O)c1ccc(Br)cc1,71% (active)
12,O=C(O)c1ccccc1OCc1ccccc1Cl,1.06%
13,COc1ccc(Cl)cc1NC(=O)COC(=O)c1ccc(Br)o1,3.41%
14,CCc1cc2cc(OC)ccc2nc1SCC(=O)Nc1cc(OC)c(OC)cc1C(=O)O,4.88%
15,COc1ccccc1NC(=O)C1=C(C)Nc2nc3ccccc3n2C1c1cccs1 (stereo unspecified),-1.24%
16,CCOC(=O)Cn1c2c(c(-c3ccccc3OC)cc1=O)CCCC2,-0.83%
17,Cc1ccc(NC(=O)Cn2sc3ccccc3c2=O)cc1,5.66%
18,COc1ccc2[nH]c(=O)c(-c3noc(-c4ccc(F)cc4)n3)cc2c1,64% (active)
19,O=C(Nc1ccccc1)c1ccccc1NC(=O)C(F)(F)F,-1.22%
20,COCCNC(=S)Nc1cc(S(=O)(=O)N2CCOCC2)ccc1N1CCCCC1,1.91%
21,CCN(CC(=O)N1CCCC1)S(=O)(=O)c1ccc(F)cc1,0.769%
22,O=c1ccc2c(-c3ccccc3S(=O)(=O)O)c3ccc(O)c(O)c3oc-2c1O,48.2% (active)
